Experimental data as given in the supplement of paper PMC8371130.
Counter-ions that a name gives are not always drawn.

test system: HL-1; test: relative cell viability (CellTiter-Glo) vs DMSO control (% of DMSO control); higher = more viable cells; settings: oxygen condition: normoxia 72 h; 1000 nM
Summary of the method: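 HL-1 mouse atrial cardiomyocytes were plated in 384-well plates at 1000 cells per well together with compounds at 40, 200, 1000 or 5000 nM in 0.01% DMSO. One day later, cells went to a hypoxic workstation (1% O2) for 48 h, then were reoxygenated for 24 h in a normal incubator, or stayed in normoxia for the same time. Cell viability was read by CellTiter-Glo luminescence and normalised to vehicle-treated control cells.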

| Compound | relative cell viability |
| --- | --- |
| CCN[C@H]1C[C@H](C)S(=O)(=O)c2sc(S(N)(=O)=O)cc21 [Dorzolamide HCL] | 107 |
| CNC[C@H](O)c1cccc(O)c1 [Phenylephrine HCl] | 117 |
| CN(CCOc1ccc(NS(C)(=O)=O)cc1)CCc1ccc(NS(C)(=O)=O)cc1 [Dofetilide] | 106 |
| O=C(O[C@H]1CN2CCC1CC2)N1CCc2ccccc2[C@@H]1c1ccccc1 [Solifenacin succinate] | 105 |
| CCCNCC(O)COc1ccccc1C(=O)CCc1ccccc1 (centres undefined) [Propafenone] | 110 |
| CN1CCOC(c2ccccc2)c2ccccc2C1 (centres undefined) [Nefopam HCl] | 44.4 |
| Clc1ccc(COC(Cn2ccnc2)c2ccc(Cl)cc2Cl)cc1 (centres undefined) [Econazole nitrate] | 102 |
| O=C1c2ccccc2C(=O)C1c1ccccc1 [Phenindione] | 102 |
| O=C1[C@H](CC[C@H](O)c2ccc(F)cc2)[C@@H](c2ccc(O)cc2)N1c1ccc(F)cc1 [Ezetimibe] | 116 |
| CN(C(=O)CN(CCO)CC(=O)N(C)C(C)(C)Cc1ccccc1)C(C)(C)Cc1ccccc1 [Oxethazaine] | 97.9 |
| N=C(N)NC(=N)N1CCOCC1 [Moroxydine] | 105 |
| O=C(O)C1(C(=O)O)CCC1.[NH2-].[NH2-].[Pt+2] [Carboplatin] | 108 |
| OC(CCN1CCCCC1)(c1ccccc1)C1CC2C=CC1C2 (centres undefined) [Biperiden HCl] | 106 |
| Cc1nccn1CC1CCc2c(c3ccccc3n2C)C1=O (centres undefined) [Ondansetron] | 101 |
| CCOC(=O)c1c(C)n(C)c2ccc(O)cc12 [Mecarbinate] | 106 |
| CC(C)NCC(O)c1ccc(NS(C)(=O)=O)cc1 (centres undefined) [Sotalol] | 98.4 |
| CC1=C(C(=O)OC(C)C)C(c2cccc([N+](=O)[O-])c2)C(C(=O)OC2CN(C(c3ccccc3)c3ccccc3)C2)=C(N)N1 (centres undefined) [Azelnidipine] | 112 |
| C[C@@H]1C[C@H]2[C@@H]3C[C@H](F)C4=CC(=O)C=C[C@]4(C)[C@@]3(F)[C@@H](O)C[C@]2(C)[C@@]1(O)C(=O)CO [Flumethasone] | 94.4 |
| N#CC[C@H](C1CCCC1)n1cc(-c2ncnc3[nH]ccc23)cn1 [Ruxolitinib] | 102 |
| C[N+](C)(C)C[C@H](O)CC(=O)[O-] [L-carnitine] | 102 |

| Compound | relative cell viability |
| --- | --- |
| CN1CCN(CCCN2c3ccccc3Sc3ccc(C(F)(F)F)cc32)CC1 [Trifluoperazine 2HCl] | 103 |
| CCCCCCCCOc1ccccc1C(=O)Nc1ccc(C(=O)OCC[N+](C)(CC)CC)cc1 [Otilonium Bromide] | 110 |
| CC(C)NC[C@H](O)COc1ccc(CCOCC2CC2)cc1 [Levobetaxolol HCl] | 108 |
| CCN1CCC[C@H]1CNC(=O)c1cc(S(N)(=O)=O)ccc1OC [Levosulpiride] | 108 |
| CN(C)CCN(Cc1cccs1)c1ccccn1 [Methapyrilene HCl] | 111 |
| O=C(O)c1cc(=O)c2ccccc2o1 [Chromocarb] | 107 |
| Cl.N=C(N)NCCC[C@H](N)C(=O)O [L-Arginine HCl] | 108 |
| NC[C@H]1CC[C@H](C(=O)O)CC1 [Tranexamic acid] | 102 |
| N[C@@H]1CCCCN(c2c(F)cc3c(=O)c(C(=O)O)cn(C4CC4)c3c2Cl)C1 [Besifloxacin HCl] | 98.6 |
| O=C1NC(=O)C(c2ccccc2)(c2ccccc2)N1 [Phenytoin] | 93.3 |
| C[N+]1(C)CCC(=C(c2ccccc2)c2ccccc2)CC1 [Diphemanil methylsulfate] | 106 |
| COCCCC/C(=N\OCCN)c1ccc(C(F)(F)F)cc1 [Fluvoxamine maleate] | 106 |
| O=P(O)(O)C(Cl)(Cl)P(=O)(O)O [Clodronate Disodium] | 113 |
| CCOc1nc2cccc(C(=O)O)c2n1Cc1ccc(-c2ccccc2-c2noc(=O)[nH]2)cc1 [Azilsartan] | 114 |
| CCCCNc1ccc(C(=O)OCCN(C)C)cc1 [Tetracaine hydrochloride] | 111 |
| C=C1c2cccc(O)c2C(=O)C2=C(O)[C@]3(O)C(=O)C(C(N)=O)=C(O)[C@@H](N(C)C)[C@@H]3[C@@H](O)[C@H]12 [Methacycline hydrochloride] | 103 |
| COC(=O)C1=C(C)NC(C)=C(C(=O)OC)C1c1ccccc1[N+](=O)[O-] [Nifedipine] | 75.6 |
| CCOC(=O)[C@H](CCc1ccccc1)N[C@H]1CCc2ccccc2N(CC(=O)O)C1=O [Benazepril hydrochloride] | 108 |
| O=C(NC[C@H]1CN(c2ccc(N3CCOCC3=O)cc2)C(=O)O1)c1ccc(Cl)s1 [Rivaroxaban] | 103 |
